HEK cytotox = Cytotoxic Profiling in HEK 293 Cell Line of Diverse Libraries Using Quantitative High-Throughput Screening; HEK 293 viability, ATP luminescence (CellTiter-Glo), 48-72 h; Potency, µM (highest dose often 115 µM), inactives show top-dose activity change, negative = cytotoxicity, usual class: inhibitors; 6.6% of 94,000 active; AID 1345083, 2018; active = well fitted curve in the direction sought with a large enough effect; inconclusive = small, poorly fitted or top-dose-only effect, or another doubt; inactive = no such curve, though single readings can be large; an effect the other way counts as inactive or inconclusive; also: % is scaled to controls: 0 for no effect and ±100 for the full control effect; nearly all actives have a fitted effect of over 60% in size
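qHTS cytotoxicity; HEK 293, 250 cells/well; compound pinned; 48 or 72 hr, 37 degree Celsius, 5% CO2, 95% humidity; CellTiter-Glo, 10 min RT; luminescence (ATP).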
NPR1 antag = Natriuretic polypeptide receptor (hNpr1) antagonism - Primary qHTS. HEK293 hNpr1 GloSensor cGMP, ANP-stimulated luminescence. Potency, µM (series often up to 46.3 µM), inactives show top-dose activity change, negative = inhibition, actives largely listed as inhibitors. 1.6% of 76,000 active. AID 1347048, 2019; also: % is scaled to controls: 0 for no effect and ±100 for the full control effect; nearly all actives have a fitted effect of over 60% in size
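Compound pre-incubated 30 min at room temperature on GloSensor-loaded HEK293 cells stably carrying hNpr1 and the pGS-40F cGMP biosensor. Stimulation uses hNppA at 0.1 nM final; luminescence is taken at baseline and 20 min post-agonist.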
FLuc inh = Firefly luciferase inhibition profiling of diverse chemical library using quantitative high-throughput screening. Luciferin 4-monooxygenase (Photinus pyralis), P08659. purified P. pyralis luciferase, luminescence, biochemical. Potency, µM (doses to about 115 µM), actives largely listed as inhibitors. 2.5% of 76,000 active. AID 1347043, 2019; active = well fitted curve in the direction sought with a large enough effect; inconclusive = small, poorly fitted or top-dose-only effect, or another doubt; inactive = no such curve, though single readings can be large; an effect the other way counts as inactive or inconclusive; also: % is scaled to controls: 0 for no effect and ±100 for the full control effect; nearly all actives have a fitted effect of over 65% in size
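Purified P. pyralis luciferase (10nM final) in 50mM Tris acetate pH 7.5, 10mM Mg acetate, 0.01% Tween-20, 0.05% BSA with 10uM D-luciferin and 10uM ATP. Compounds titrated qHTS. Luminescence imaged on CCD.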
3T3 cytotox = Cytotoxic Profiling in NIH 3T3 Cell Line of Diverse Libraries Using Quantitative High-Throughput Screening; AID 1345082, 2018; Potency, µM (highest dose often 96.7 µM), without a hit: at the top dose activity change, negative = cytotoxicity, actives largely listed as inhibitors; NIH 3T3 viability, CellTiter-Glo ATP luminescence, 48-72 h; 4.3% of 94,000 active; active = well fitted curve in the direction sought with a large enough effect; inconclusive = small, poorly fitted or top-dose-only effect, or another doubt; inactive = no such curve, though single readings can be large; an effect the other way counts as inactive or inconclusive; also: % is scaled to controls: 0 for no effect and ±100 for the full control effect; nearly all actives have a fitted effect of over 55% in size
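ATP-dependent luminescence (CellTiter-Glo) served as the viability signal for NIH 3T3 cells treated with compound for 48 or 72 hr at 37 °C.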
Npr1 antag conf = Natriuretic polypeptide receptor (hNpr1) antagonism - Confirmation; shares compounds with NPR1 antag; HEK293 hNpr1 cGMP GloSensor luminescence, ANP-stimulated; Potency, µM (titrated, usually from 57.6 µM), for the others: at the top dose activity change, negative = inhibition, most hits filed as inhibitors; 76% of 1,400 active; also: nearly all actives have a fitted effect of over 70% in size
Npr2 selectivity = Natriuretic polypeptide receptor (hNpr2) antagonism - Subtype selectivity assay; AID 1347046, 2019; Potency, µM (doses to about 57.6 µM), for inactives: at the highest dose activity change, negative = inhibition, usual class: inhibitors; HEK293 hNpr2 GloSensor cGMP luminescence, CNP-stimulated; shares compounds with NPR1 antag; 67% of 1,400 active; also: nearly all actives have a fitted effect of over 70% in size
Target sequence (P20594 whole entry, looked up): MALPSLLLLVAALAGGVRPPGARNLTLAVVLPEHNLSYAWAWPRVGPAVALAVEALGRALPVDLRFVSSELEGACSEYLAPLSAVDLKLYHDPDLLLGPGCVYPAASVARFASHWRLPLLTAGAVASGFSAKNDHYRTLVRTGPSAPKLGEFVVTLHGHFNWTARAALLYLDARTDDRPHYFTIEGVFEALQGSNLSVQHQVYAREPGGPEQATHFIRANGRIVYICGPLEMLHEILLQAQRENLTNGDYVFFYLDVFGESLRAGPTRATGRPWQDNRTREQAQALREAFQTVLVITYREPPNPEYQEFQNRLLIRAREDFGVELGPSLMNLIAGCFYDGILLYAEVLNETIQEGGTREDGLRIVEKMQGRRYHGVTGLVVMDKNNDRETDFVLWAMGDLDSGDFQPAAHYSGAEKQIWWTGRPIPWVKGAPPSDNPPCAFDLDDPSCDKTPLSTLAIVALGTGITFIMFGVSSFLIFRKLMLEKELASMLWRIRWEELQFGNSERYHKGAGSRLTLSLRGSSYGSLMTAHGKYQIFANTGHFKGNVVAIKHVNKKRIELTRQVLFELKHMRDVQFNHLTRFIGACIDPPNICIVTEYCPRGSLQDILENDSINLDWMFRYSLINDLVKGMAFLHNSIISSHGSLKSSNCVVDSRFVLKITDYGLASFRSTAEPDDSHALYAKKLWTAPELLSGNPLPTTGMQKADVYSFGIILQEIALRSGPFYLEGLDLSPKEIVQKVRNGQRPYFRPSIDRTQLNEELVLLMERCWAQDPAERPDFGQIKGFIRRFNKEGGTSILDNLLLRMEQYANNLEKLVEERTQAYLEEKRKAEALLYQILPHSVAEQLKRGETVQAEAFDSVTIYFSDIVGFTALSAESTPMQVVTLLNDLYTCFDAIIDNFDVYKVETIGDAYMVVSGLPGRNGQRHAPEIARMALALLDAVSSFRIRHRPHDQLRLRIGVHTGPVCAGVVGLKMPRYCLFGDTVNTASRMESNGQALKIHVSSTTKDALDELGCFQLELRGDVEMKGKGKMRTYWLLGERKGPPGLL
FLuc inh counter = Natriuretic polypeptide receptor (hNpr1) antagonism - Confirmation firefly luciferase (FLuc) inhibition counterscreen | shares compounds with NPR1 antag | 0.7% of 1,400 active | Potency, µM (titrated, usually from 57.6 µM), without a hit: at the top dose activity change, negative = inhibition, hits mostly inhibitors | AID 1347047, 2019 | purified FLuc enzyme, luminescence, Km substrate; active = well fitted curve in the direction sought with a large enough effect; inconclusive = small, poorly fitted or top-dose-only effect, or another doubt; inactive = no such curve, though single readings can be large; an effect the other way counts as inactive or inconclusive; also: series mostly up to about 58 µM; 0% is about no effect
GloSensor ctrl = Natriuretic polypeptide receptor (hNpr1) antagonism - Counterscreen GloSensor control cell line. shares compounds with NPR1 antag. HEK293 GloSensor cGMP, SNP-stimulated, luminescence. Potency, µM (top dose mostly 57.6 µM), inactives show at the top dose activity change, negative = inhibition, hits mostly inhibitors. 69% of 1,400 active. AID 1347051, 2019; also: % is scaled to controls: 0 for no effect and ±100 for the full control effect; nearly all actives have a fitted effect of over 70% in size
* hit, by the source's call; i = inactive; ? = inconclusive; nt = no result given; ! = not confirmed by another sample; [ ] = dose if it differs, or a comment. Shown are actives, neighbours in structure and some others; about 11% of the full set was active somewhere. Unless noted, calls follow the shape of the full dose curve. Potency is read from the fitted curve at half-maximal effect.

SMILES	HEK cytotox	NPR1 antag	FLuc inh	3T3 cytotox	Npr1 antag conf	Npr2 selectivity	FLuc inh counter	GloSensor ctrl
Cn1nc(C(=O)NCc2cccnc2)c2c1CN(C(=O)c1ccc3ccccc3n1)C2	-1.5%	nt	nt	-13.2%	nt	nt	nt	nt
COc1ccc(C(=O)N2CCCC(c3nn(-c4ccc(OC)cc4)c(=O)[nH]3)C2)cc1 (stereo not given)	-12.5%	16.6%	i	-31.1%	nt	nt	nt	nt
Cc1nc(CN2C[C@H](C(=O)N3CCN(CCO)CC3)C[C@@H]2c2ccc(F)cc2)cs1	-13.7%[172 µM]	nt	i	?	nt	nt	nt	nt
COc1ccc(-n2nc(C)c([C@H]3C=C[C@@H](OC(=O)N[C@H](C)c4ccccc4)C3)c2C)cc1	14.1µM*	11.2µM*	i	?	9.94µM*	12.5µM*	-14.5%[86.2 µM]	8.86µM*
COc1ccc(-c2noc(CC3CCN(C(=O)COc4ccc(C)cc4)CC3)n2)cc1	?	6.31µM*	i	?	7.69µM*	8.62µM*	-12.5%	8.62µM*
COc1cccc(S(=O)(=O)N2CCC(n3cnnc3C(C)C)CC2)c1	-26.6%	?	i	?	?	?	-1.7%	?
O=C(Cc1c[nH]c2ncc(-c3ccccc3C(F)(F)F)cc12)N1CCOCC1	?	2µM*	i	?	4.44µM*	8.86µM*	1.1%[86.2 µM]	3.96µM*
COc1cccc(-c2noc(CC3CCN(C(=O)c4cccc(F)c4)CC3)n2)c1	?	6.31µM*	i	?	6.11µM*	6.85µM*	-0.9%	4.85µM*
O=C1COc2ccc(N3CCCC3)nc2CN1Cc1ccc(C(F)(F)F)cc1	79.4µM*	?	i	?	39.6µM*	?	-0.2%[86.2 µM]	?
COc1ccc(-c2nc3c(c(-c4ccccc4)n2)CN(C(=O)c2ccccc2Cl)CC3)cc1	?	8.3%	i	?	nt	nt	nt	nt
CN(Cc1ccc(F)cc1)c1ccc2ncc(Nc3ccnc(N4CCOCC4)c3)n2n1	?	10µM*	i	?	25µM*	15.7µM*	-2.7%[86.2 µM]	17.7µM*
CCCC(=O)NC1CCN(c2ccnc3ccnn23)C1 (stereo not given)	?	nt	nt	-35.7%[138 µM]	nt	nt	nt	nt
O=C(C1CC(=O)N(c2n[nH]c3ccccc23)C1)N1CCC(c2noc3cc(F)ccc23)CC1 (stereo not given)	12.6µM*	?	i	14.1µM*	27.3µM*	?	-3.1%	27.3µM*
Cc1c(-c2ccccc2F)[nH]c2ccc(CNC(=O)CCC3=NNC(=O)CC3)cc12	?	-2.2%	?	?	nt	nt	nt	nt
O=C(NC1CCCc2c1[nH]c1ccc(Cl)cc21)c1ccncc1 (stereo not given)	22.4µM*	?	i	?	?	-29.9%	-4.0%	-27.4%
Cc1cccc(NC(=O)Cn2c(-c3cnccn3)nc(C)c(C)c2=O)c1	-1.0%	-15.0%	i	-8.2%	nt	nt	nt	nt
Cc1ccc(CNC(=O)CCC2CCN(S(=O)(=O)c3ccccc3)CC2)cc1	-24.2%	-23.8%	i	?	-17.5%	-11.4%	3.2%	-13.3%
COc1cc(OC)cc(-c2nc(C3CC(=O)N(Cc4ccccc4OC)C3)no2)c1 (stereo not given)	?	-14.2%	i	?	nt	nt	nt	nt
O=C(CCC1CCCN(S(=O)(=O)c2cccc(F)c2)C1)NC1CCCCC1 (stereo not given)	?	15.8µM*	i	?	27.3µM*	24.3µM*	0.0%	24.3µM*
CC(C)NC(=O)c1cc(-c2ccc(Cl)cc2Cl)nc2c1cnn2C	-29.6%	nt	nt	?	nt	nt	nt	nt
CC1(NC(=O)C2CC2)CN(c2ccc(Oc3ccccc3)cc2)C1	?	20µM*	i	-27.5%[138 µM]	17.7µM*	22.2µM*	-0.6%[86.2 µM]	15.7µM*
Cc1ccc(CN2CCCCCCN(C)C(=O)[C@@H]3CCC[C@@H]32)s1	?	-10.3%	i	?	nt	nt	nt	nt
O=C(c1ccco1)N1CCC(Cc2nc(-c3ccccc3)no2)CC1	?	?	i	?	nt	nt	nt	nt
O=C(NCc1ccc2c(c1)OCO2)C1CCN(C(=O)c2ccc(-c3cncnc3)cc2)CC1	-6.4%	nt	nt	-14.2%	nt	nt	nt	nt
COCC(=O)N1CCC(=O)N(CCC#N)C[C@H]2CN(C)c3ccccc3[C@@H]21	?	nt	nt	-30.9%[46.1 µM]	nt	nt	nt	nt
SMILES	HEK cytotox	NPR1 antag	FLuc inh	3T3 cytotox	Npr1 antag conf	Npr2 selectivity	FLuc inh counter	GloSensor ctrl
O=C(CNC(=O)c1cccc(-c2ccsc2)c1)NCc1ccc(F)cc1F	?	nt	nt	-22.1%	nt	nt	nt	nt
COc1ccc(C(=O)N2CCC3(CC2)CC(c2cccc(C(F)(F)F)c2)=NO3)cc1	35.5µM*!	11.2µM*	i	22.4µM*!	24.3µM*	27.3µM*	3.1%[6.39 µM]	?
O=C(c1ccc(-c2ncc3cnc(C4=CCOCC4)cn23)cc1)N1CC[S+](=O)([O-])CC1	1.0%[172 µM]	4.5%[70.6 µM]	i	?	nt	nt	nt	nt
COCCCNC(=O)c1ccc2nc(-c3ccncc3)oc2c1	-0.7%[172 µM]	nt	nt	-6.5%[138 µM]	nt	nt	nt	nt
COCCOc1ccc(-c2noc([C@@H]3CCCN3Cc3c[nH]c4ccccc34)n2)cn1	?	-9.2%[70.6 µM]	i	-22.9%[138 µM]	nt	nt	nt	nt
O=C(NCc1cccs1)c1csc(N2CCN(c3ccccc3F)CC2)n1	?	-27.6%	i	?	?	?	-2.2%	?
COc1ccc(CC(=O)NC2CCCN(c3cc(-c4ccc(Cl)cc4)[nH]n3)C2)cc1OC (stereo not given)	22.4µM*	11.2µM*	i	?	24.3µM*	15.3µM*	0.8%	24.3µM*
COCCC(=O)N1CCCC(Cc2nc(C3CCOCC3)no2)C1 (stereo not given)	2.7%	-17.7%	i	i	-6.7%	1.5%	1.4%	1.8%
